Experimental data: PubChem BioAssay (NCI)
This is part of a sample that, as a whole, favours compounds with a hit. Of some 83,000 tested, about 20% had one in any assay.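 Values shown are percent growth following 48 h exposure of cells in 96-well plates to a single concentration of compound; below 10 was considered active.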 The source made the active and inactive calls.

Tested on: HL-60(TB) leukemia
Test: NCI-60 one-dose screen, 48 h (100 = growth as untreated, 0 = no growth, -100 = all killed)
Settings: 10 µM unless noted

Structure (SMILES) | growth
Cc1ccccc1NC(=O)N/C(N)=N/c1nc(-c2cccc([N+](=O)[O-])c2)cs1 | 6.06% (active)
CC(=O)c1ccccc1NC(=O)C(C)(c1ccccc1)c1ccccc1 | 94.3% (inactive)
NC(CO)(CO)c1ccccc1 | 119% (inactive)
COc1ccc2c(c1)O/C(=C\c1ccc([N+](=O)[O-])o1)C2=O | -17.7% (active)
COc1cc(NC(=O)C2=C(N3CCOCC3)/C(=C/c3ccc(Cl)cc3)CC2)cc(OC)c1OC | 21.6% (inactive)
C/C(=C\CCc1ccoc1)CC/C=C(\C)CCCN1CCC(CO)CC1 | 17.2% (inactive)
Cc1nc2ccccc2n1C(=O)C[C@@H]1NC(=S)NC1=O | 101% (inactive)
COc1cccc(-c2nc3sccn3c2-c2ccnc(NCCCNS(=O)(=O)c3c(Cl)cccc3Cl)c2)c1 | 17.9% (inactive)
Cc1nccc2c3ccc(OCc4cn(-c5ccc(Br)cc5)nn4)cc3n(CCCc3ccccc3)c12 | 46.1% (inactive)
COc1ccc(/C=C/C(=O)c2cc3c(N)c(C(=O)Nc4ccc(OC)cc4)sc3nc2C)cc1 | 2.26% (active)
COS(=O)(=O)c1ccc(Br)cc1 | 122% (inactive)
CCOC(=O)CSc1nc(-c2cc(OC)ccc2OC)cc(-c2ccc(OC)cc2)c1C#N | 98.5% (inactive)
Cc1ccccc1-c1nc(C(Cl)Cl)nc2cc(-c3ccccc3)nn12 | 92% (inactive)
O=C(Nc1ccc(-n2cc(-c3ccncc3)c(-c3ccc(O)c(Cl)c3)n2)cc1)Nc1cc(C(F)(F)F)cc(C(F)(F)F)c1 | 43.6% (inactive)
Cc1c(O)c(=O)n(-c2ccccc2)n1C | 119% (inactive)
COc1cc(/C=C/c2cc(/C=C/c3ccc(O)c(OC)c3)n(C(=O)Nc3ccc(C)cc3C)n2)ccc1O | -30.4% (active)
Cc1cc(Cl)ccc1Nc1nc(C(F)(F)F)ccc1C(=O)N/N=C/c1c(Cl)cccc1Cl | -26.8% (active)
O=c1ccn(C2OC(CO)C(O)C2F)c(=O)[nH]1 (stereo not given) | 130% (inactive)
Cc1cc(F)ccc1S(=O)(=O)Nc1cc(-c2c(O)ccc3ccccc23)c(O)c2ccccc12 | -10.8% (active)
COc1ccc(C(=O)OC2C(OC3C(O)COC(O[C@H]4C[C@H]5[C@@H]6CC=C7C[C@@H](O)CC[C@]7(C)[C@H]6CC[C@]5(C)[C@H]4[C@H](C)C(=O)CCC(C)C)C3OC(C)=O)OCC(O)C2O)cc1 (stereo not given in full) | -40.7% (active)

Structure (SMILES) | growth
N=C1c2nc3n(c2C(=O)c2nc4n(c21)CCCC4)CCCC3 | 96.3% (inactive)
Cc1ccc(-c2nc3nc(-c4ccccc4)nc(N4CCN(S(=O)(=O)c5ccccc5)CC4)c3o2)cc1 | 107% (inactive)
O=c1[nH]c(Cc2nc3ccccc3s2)nc2cc(Br)ccc12 | 77% (inactive)
COC(=O)C(CC(=O)c1ccc(-c2ccccc2)cc1)c1ccccc1 (stereo not given) | 15.4% (inactive)
Cc1ccc(S(=O)(=O)N(CCC(=O)O)c2ccccc2)cc1 | 92.1% (inactive)
OC(CBr)c1ccnc2ccccc12 (stereo not given) | 100% (inactive)
CC/C=C\C[C@H](O)C/C=C1/C(=O)C(Cl)=C[C@@H]1C/C=C\CCCC(=O)OC | -2.33% (active)
CC(=O)NCCN | 103% (inactive)
CCc1nc(N)nc(N)c1C#CC(C)c1ccc(-c2ccncc2)cc1Cl (stereo not given) | -19.9% (active)
Cc1ccc(NC(=O)c2nc(S(C)(=O)=O)oc2-c2ccc(F)cc2)cc1Nc1ccc2ncn(C)c(=O)c2c1 | 46.5% (inactive)
COc1cc(CSc2nc3ccc(C)cc3c(=O)n2-c2ccccc2)cc(OC)c1OC | 12.2% (inactive)
NC(=S)NN=C1CCCCC1 | 74.1% (inactive)
COc1cccc(NC(=O)c2sc3nc(C)c(C(C)=O)cc3c2N)c1 | 6.61% (active)
NC(=O)c1c(NC(=O)/C=C/c2cccs2)sc2c1CCC(=O)C2 | 2.8% (active)
O=C1CCCCCCCCC(O)C(O)CCCC(c2cccs2)O1 (stereo not given) | 77.9% (inactive)
O=c1ccccc(-c2ccc(Br)cc2)c1O | -35.9% (active)
COc1ccc(C/C(=C(\C)c2ccc(OCCN3CCCC3)cc2)c2ccc(OCCN3CCCC3)cc2)cc1 | -58.1% (active)
Nc1ccc(N)c([N+](=O)[O-])c1 | 110% (inactive)
CNC(=O)c1cc(Oc2ccc(NC(=O)c3[nH]c(SC)nc3-c3ccc(F)cc3)cc2)ccn1 | 78.6% (inactive)
CC1(C)NC2=C(C(Nc3cccnc3)N1)C(c1ccc([N+](=O)[O-])cc1)C(C(=O)c1ccc(N=[N+]=[N-])cc1)O2 (stereo not given) | 104% (inactive)
